The values that follow come from ChEMBL document CHEMBL1157539, “Thousands of chemical starting points for antimalarial lead identification” (Nature, 2010).

What all share (type): functional
Experiment [1] relates to Plasmodium falciparum. Briefly: GSK_TCMDC: Inhibition of Plasmodium falciparum 3D7 in whole red blood cells, using parasite LDH activity as an index of growth. Test compounds present at 2uM.
The test system of experiment [2] is Plasmodium falciparum. As to the kind of experiment: GSK_TCMDC: Inhibition of Plasmodium falciparum Dd2 in whole red blood cells, using parasite LDH activity as an index of growth. Test compounds present at 2uM.
A further experiment has as its system HepG2. Briefly: GSK_TCMDC: Percent inhibition of human HepG2 cell line. Test compounds present at 10uM.

One may read the Inhibition as how much of the control response was suppressed. Low readings indicate a weak effect, high ones a strong effect. Turning to `COc1ccc(NC(=O)N2CCCN(CCCCCNC(=O)/C=C/c3ccc(Cl)cc3)CC2)cc1Cl`, the figures for the Inhibition in the experiment on Plasmodium falciparum [1], in the experiment on Plasmodium falciparum [2] and in the experiment on HepG2 were 97%, 1% and 15%, respectively.
As for `COc1cccc(CNC(=O)NC2CCN(c3ccnc(Nc4ccc(F)cc4)n3)C2)c1` (stereo not given), the Inhibition in the experiment with Plasmodium falciparum [1] is recorded as 94%; in the experiment with Plasmodium falciparum [2] it was 64%; with HepG2 it was 20%.
`CC(C)(C)Oc1ccc(NC(=O)c2ccccc2O)cc1`: the Inhibition in the experiment with Plasmodium falciparum [1] was 86%; with Plasmodium falciparum [2], 67%; in the experiment on HepG2, 4%.
On the same counts, the results for `CCCCNCc1ccc(-c2nc(CN(C(=O)Nc3cc([N+](=O)[O-])ccc3F)C3Cc4ccccc4C3)cs2)cc1.O=C(O)C(F)(F)F` are 87%, 13% and 15%.
Turning to `COc1ccc(N2CCN(C(CNC(=O)C3CCCCC3)c3ccc4c(c3)OCO4)CC2)cc1` (stereo not given), the results for the Inhibition in the experiment on Plasmodium falciparum [1], in the experiment with Plasmodium falciparum [2] and in the experiment with HepG2 were 92%, 83% and 1%, respectively.
As to `CN1CCN(c2ccnc3ccc(NC(=O)Nc4c(Cl)cccc4Cl)cc23)CC1`, the Inhibition in the experiment with Plasmodium falciparum [1] was determined as 96%; with Plasmodium falciparum [2] it was 12%; in the experiment on HepG2, 11%.
As to `N#Cc1cccc(NC(=O)c2cccc(S(=O)(=O)NC3CCN(CC4CCCCC4)C3)c2)c1.O=C(O)C(F)(F)F` (stereo not given), the Inhibition in the experiment with Plasmodium falciparum [1] is listed as 100%; in the experiment with Plasmodium falciparum [2], 27%; in the experiment on HepG2, 29%.
The like results for `CCN1CCC(N(Cc2ccc(-c3ccc(C(F)(F)F)cc3)cc2)C(=O)Cn2c(SCc3cccc(F)c3F)cc(=O)c3ccccc32)C1.O=C(O)C(O)C(O)C(=O)O` (stereo not given) were, in that order, 90%, 91% and 42%.
Regarding `O=C(Nc1ccc(-c2cccc(-c3nc4cc(C(F)(F)F)ccc4[nH]3)c2)cc1)Nc1ccc(F)c(F)c1F`, the results for the Inhibition in the experiment with Plasmodium falciparum [1], with Plasmodium falciparum [2] and with HepG2 were 99%, 85% and 58%, respectively.
As for `CC(C)CNC(=O)c1ccnc(-c2ccc(CNCCCc3ccccc3)cc2)c1.O=C(O)C(F)(F)F`, the Inhibition in the experiment on Plasmodium falciparum [1] came to 99%; in the experiment on Plasmodium falciparum [2], 22%; with HepG2, 12%.
